Results on eight compounds are retold here after PubChem BioAssay (NCATS).

Unmarked numbers belong to inactive results. Inconclusive results are not listed. Calls of active or inactive are those of the source. Unless noted, calls come from the whole dose curve; as a rule, active = well fitted curve in either direction with a large enough effect (not every such curve was filed as active); inconclusive = small, poorly fitted or top-dose-only effect, or another doubt; inactive = flat fitted curve, though single readings scatter.

For test [1], the target named is Lysosomal acid glucosylceramidase (Homo sapiens) (UniProt P04062). Kind of test: Glucocerebrosidase-p2 (AID 348; in the data active = potency below about 10 µM; note: potency is the fitted concentration of half-maximal effect). The note with it: purified GBA, blue fluorogenic substrate, 40 min. In short, it runs like this: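 Normal human glucocerebrosidase (0.2 nM) with blue fluorogenic substrate (80 uM final) in citrate/phosphate pH 5.9 with 10mM sodium taurocholate, 0.01% tween-20; 40 min RT, NaOH/glycine stop; fluorescence Ex 365/Em 440; AC50 from a titration from 0.6 nM upwards.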
Lysosomal acid glucosylceramidase (Homo sapiens), sequence (P04062 whole entry, looked up): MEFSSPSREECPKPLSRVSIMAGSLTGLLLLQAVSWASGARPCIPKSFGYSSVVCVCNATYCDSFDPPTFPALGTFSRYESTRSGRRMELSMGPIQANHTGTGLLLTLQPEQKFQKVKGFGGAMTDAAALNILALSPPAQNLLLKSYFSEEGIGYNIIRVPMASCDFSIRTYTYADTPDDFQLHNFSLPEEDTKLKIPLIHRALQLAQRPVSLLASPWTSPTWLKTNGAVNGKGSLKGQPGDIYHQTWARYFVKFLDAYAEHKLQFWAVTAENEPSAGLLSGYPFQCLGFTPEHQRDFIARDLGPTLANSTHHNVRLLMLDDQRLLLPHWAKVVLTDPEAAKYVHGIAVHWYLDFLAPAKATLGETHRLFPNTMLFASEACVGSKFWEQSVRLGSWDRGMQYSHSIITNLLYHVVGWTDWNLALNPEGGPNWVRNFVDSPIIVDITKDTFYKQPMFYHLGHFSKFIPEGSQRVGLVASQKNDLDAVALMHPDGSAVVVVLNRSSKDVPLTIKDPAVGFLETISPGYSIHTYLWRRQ

Test [2] can be described thus: AP1 Signaling Pathway (AID 357).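 Note: ME-180 reporter cells stimulated with EGF at its EC50 level; % is set by controls: 0 for no effect and ±100 for the full control effect.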 The settings on record: ME-180 AP-1-bla reporter, EGF-induced, beta-lactamase ratio, 5 h; at 7.69 µM (top of the series) unless noted. The method, boiled down:
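Modulation of EGF-driven AP-1 transcription was assessed with a beta-lactamase reporter in ME-180 cells. Compound and EC50 EGF were co-incubated 5 hours at 37 °C before 2.5-hour CCF4 loading at room temperature and dual-emission reading.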

The target of test [3] is Cytochrome P450 1A2 (Homo sapiens) (UniProt P05177). As to the kind of experiment: p450-cyp1a2 (AID 410; calls by dose curve; note: potency is the fitted concentration of half-maximal effect;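 for activity change, negative = inhibition: -100% = full effect of reference inhibitor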). The note with it: recombinant CYP1A2, luciferin-ME demethylation, luminescence; series mostly up to 57 µM. In short, it runs like this:
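Luminescent demethylation readout: Luciferin-ME (100uM, equal to Km) turned over by 20nM CYP1A2 for 60 min at room temperature after NADPH regeneration addition, following 10 min compound preincubation. Normalization used 57 uM furafylline as full inhibition.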

The nature of test [4]: NFAT Signaling Pathway (AID 444).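 Note: carbachol stimulus at about its EC50 of 1 µM final; % is set by controls: 0 for no effect and ±100 for the full control effect.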 The note with it: Jurkat NFAT-bla M1, carbachol, beta-lactamase ratio, 5 h; at 7.69 µM (top of the series) unless noted. The method, boiled down:
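Read-out: CCF4 FRET ratio (460 nm/530 nm) after 1 h RT dye loading, used for %activity and AC50 from titration series. Cells: Jurkat NFAT-β-lactamase/M1 line, treated with compound plus 1 uM carbachol for 5 h, 37 °C.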

Test [5] in a line: Stat Signaling Pathway (AID 446).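 Note: ME-180 cervical cancer cells given 40 pM IL-6 alongside compound; SIE-controlled beta-lactamase reporter measured as 460/530 nm FRET emission ratio; % is set by controls: 0 for no effect and ±100 for the full control effect.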 The settings on record: ME-180 SIE beta-lactamase reporter, IL-6 stimulated, 5 h; at 7.69 µM (top of the series) unless noted. In short, it runs like this: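 Overnight-plated ME-180 cells bearing a STAT Inducible Element beta-lactamase reporter; 5 h co-exposure to compound and 40 pM IL-6; values normalized to 300 pM IL-6 and 125 nM JAK inhibitor controls.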

Test [6] has as its target Glucocorticoid receptor (Homo sapiens) (UniProt P04150). Kind of test: GR-EFC Redistribution (AID 451; calls by dose curve; note: potency is the fitted concentration of half-maximal effect). The note with it: CHO-K1 GR-EFC translocation, beta-gal luminescence, 2 h. In short, it runs like this:
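Translocation of GR-ED fusion to nuclear EA restores b-gal, read by luminescence after 1 h room-temperature detection. Engineered CHO-K1 biosensor cells, 1,000/well, exposed 2 h at 37 C to titrations up to 46 uM final.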

In test [7] the target is Mitogen-activated protein kinase 10 (Mus musculus) (UniProt Q61831). Kind of test: JNK3 AlphaScreen Assay (AID 530).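 Note: kinase came from lysate of stimulated human HepG2 cells; signal reports phosphorylation of biotinylated GST-cJun 1-79 at Ser73 with 10 µM ATP; % is set by controls: 0 for no effect and ±100 for the full control effect.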 The note with it: JNK3 lysate, c-Jun phosphorylation; series mostly up to 57.1 µM. In short, it runs like this: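 qHTS titrations with 15 min compound pre-incubation before adding ATP (10 uM final). Read-out: AlphaScreen of Ser73-phosphorylated biotin-GST-cJun using HepG2 lysate JNK3 activated by IL-1β and TNFα.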
A general note: Bead proximity is the source of the signal in Alpha formats.

The target of test [8] is Cytochrome P450 3A4 (Homo sapiens) (UniProt P08684). As to the kind of experiment: qHTS Assay for Activators of Cytochrome P450 3A4 (AID 885; active = well fitted curve in the direction sought with a large enough effect; an effect the other way counts as inactive or inconclusive; note: nearly all actives have a fitted effect of over 65% in size). The note with it: recombinant CYP3A4, Luciferin-PPXE luminescence, 60 min; series mostly up to 57.1 µM. In short, it runs like this:
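Using 20nM recombinant human CYP3A4 in potassium phosphate (200mM), substrate Luciferin-PPXE at 25uM, luminescent luciferin detection followed a 60-min RT NADPH reaction; data scaled to 57 uM ketoconazole.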

Test [9] can be described thus: Confirmation and Secondary Assay for Modulators of Hemoglobin Beta Chain Splicing at IVS2 654 locus (AID 910; active = well fitted curve in the direction sought with a large enough effect; an effect the other way counts as inactive or inconclusive;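 note: HeLa cells stably carrying EGFP split by mutant beta-globin IVS2-654 intron; % of control where 0% means no effect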). The note with it: HeLa EGFP-654 splicing reporter, GFP fluorescence, 48 h; series mostly up to 38.3 µM. The method, boiled down:
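Readout: per-well total peak green fluorescence (488 nm ex, 500–520 nm em) from objects 5–250 µm, reflecting correct splicing of an EGFP-654 reporter. Compounds were applied for 2 days at 37 °C to overnight-plated HeLa EGFP-654 cells; controls were DMSO and 500 nM IVS2-654 PNA.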

A short description of test [10]: Confirmation and Secondary Assay for Modulators of Hemoglobin Beta Chain Splicing at IVS2 705 locus (AID 930; active = well fitted curve in the direction sought with a large enough effect; an effect the other way counts as inactive or inconclusive;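 note: HeLa cells stably expressing the EGFP-705 splicing reporter; GFP fluorescence per well restored by corrected splicing of the IVS2-705 intron in EGFP; % of control where 0% means no effect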). The settings on record: HeLa EGFP-705 splicing reporter, GFP fluorescence, 48 h; series mostly up to 38.3 µM. The method, boiled down:
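HeLa cells stably carrying EGFP interrupted by mutant beta-globin intron 2 (IVS2-705) treated 2 days at 37C with compound; 500 nM antisense PNA as control. Correct splicing read as total peak GFP intensity per well by laser-scanning cytometry.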

Test [11] can be described thus: Primary qHTS for small molecule stabilizers of the endoplasmic reticulum resident proteome: Secreted ER Calcium Modulated Protein (SERCaMP) assay (AID 1508630; active = well fitted curve in the direction sought with a large enough effect; an effect the other way counts as inactive or inconclusive; note: % is set by controls: 0 for no effect and ±100 for the full control effect). The note with it: SH-SY5Y GLuc-SERCaMP (Gaussia luciferase released on ER calcium loss) secretion, thapsigargin, luminescence; series mostly up to 38.4 µM. The method, boiled down: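 The SH-SY5Y reporter protocol was run at 3 concentrations up to 38.3 uM (primary) or 11 concentrations (follow-up): 16 h compound, 100 nM thapsigargin for 4 h, then extracellular luciferase luminescence.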
In general terms: qHTS replaces the single test concentration by a dilution series.

For test [12], the target named is 3',5'-cyclic-AMP phosphodiesterase 4B (Homo sapiens) (UniProt Q07343). Kind of test: qHTS Assay for Inhibitors of PDE-IV (AID 607; active = well fitted activation curve with a large enough effect in the main read-out, with a control signal flat, not every such curve was filed as active; note: % of control where 0% means no effect). The settings on record: HEK293 ACTOne CNG channel cells, membrane potential fluorescence; series mostly up to 22.9 µM. In short, it runs like this:
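Live HEK293 cells with a modified cyclic nucleotide-gated (CNG) channel report intracellular cAMP via membrane-potential dye fluorescence (ex 535/em 590 nm). Endogenous PDE-IV was targeted. Compounds were tested at up to 22.9 uM final; RO 20-1724 100 uM served as control.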

Test [13] can be described thus: qHTS Assay for Identification of Small Molecule Agonists for Hypoxia Response Element Signaling Pathway (AID 914; active = well fitted activation curve with a large enough effect in the signal ratio, with a control signal flat, not every such curve was filed as active; the % refers to the signal ratio; note: % of control where 0% means no effect). The note with it: ME-180 (cervical carcinoma) HRE-bla reporter, beta-lactamase ratio, CoCl2, 17 h; activation: active compounds read high. The method, boiled down: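 HRE-bla ME-180 cells with beta-lactamase reporter under hypoxia response element, compounds with EC50 CoCl2 for 17 hours at 37 C. CCF4 substrate, 460nm/530nm emission ratio gave %Activity; AC50 from titration series.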

Cytochrome P450 1A2 (Homo sapiens), sequence (P05177 whole entry, looked up): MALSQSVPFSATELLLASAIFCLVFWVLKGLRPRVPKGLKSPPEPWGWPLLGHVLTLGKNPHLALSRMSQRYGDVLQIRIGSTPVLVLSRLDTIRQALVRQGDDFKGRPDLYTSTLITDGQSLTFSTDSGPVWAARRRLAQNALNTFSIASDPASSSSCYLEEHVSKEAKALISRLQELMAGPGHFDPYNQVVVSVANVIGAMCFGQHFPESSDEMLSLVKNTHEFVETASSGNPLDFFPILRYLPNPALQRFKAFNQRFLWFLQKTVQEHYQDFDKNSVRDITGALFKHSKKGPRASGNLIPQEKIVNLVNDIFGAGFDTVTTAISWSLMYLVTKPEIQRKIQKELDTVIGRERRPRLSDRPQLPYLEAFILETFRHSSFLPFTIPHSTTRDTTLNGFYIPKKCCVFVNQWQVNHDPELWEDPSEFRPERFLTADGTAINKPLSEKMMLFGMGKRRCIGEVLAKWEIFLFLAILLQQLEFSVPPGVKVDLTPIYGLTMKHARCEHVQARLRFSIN
Cytochrome P450 3A4 (Homo sapiens), sequence (P08684 whole entry, looked up): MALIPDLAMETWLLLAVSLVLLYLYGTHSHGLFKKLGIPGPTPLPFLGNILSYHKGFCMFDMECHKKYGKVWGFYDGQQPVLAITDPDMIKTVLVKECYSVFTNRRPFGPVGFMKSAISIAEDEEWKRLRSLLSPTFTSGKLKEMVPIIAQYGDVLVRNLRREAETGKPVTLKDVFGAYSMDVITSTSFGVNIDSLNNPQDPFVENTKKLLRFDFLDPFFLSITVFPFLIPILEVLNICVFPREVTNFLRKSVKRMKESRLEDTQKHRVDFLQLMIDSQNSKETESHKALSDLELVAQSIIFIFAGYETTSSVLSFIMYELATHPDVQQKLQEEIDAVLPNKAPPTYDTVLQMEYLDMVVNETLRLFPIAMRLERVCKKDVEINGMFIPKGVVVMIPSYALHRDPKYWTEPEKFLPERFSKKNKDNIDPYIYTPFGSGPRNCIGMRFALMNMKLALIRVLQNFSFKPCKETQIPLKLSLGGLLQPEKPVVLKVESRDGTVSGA
Glucocorticoid receptor (Homo sapiens), sequence (P04150 whole entry, looked up, the tested form may be a part): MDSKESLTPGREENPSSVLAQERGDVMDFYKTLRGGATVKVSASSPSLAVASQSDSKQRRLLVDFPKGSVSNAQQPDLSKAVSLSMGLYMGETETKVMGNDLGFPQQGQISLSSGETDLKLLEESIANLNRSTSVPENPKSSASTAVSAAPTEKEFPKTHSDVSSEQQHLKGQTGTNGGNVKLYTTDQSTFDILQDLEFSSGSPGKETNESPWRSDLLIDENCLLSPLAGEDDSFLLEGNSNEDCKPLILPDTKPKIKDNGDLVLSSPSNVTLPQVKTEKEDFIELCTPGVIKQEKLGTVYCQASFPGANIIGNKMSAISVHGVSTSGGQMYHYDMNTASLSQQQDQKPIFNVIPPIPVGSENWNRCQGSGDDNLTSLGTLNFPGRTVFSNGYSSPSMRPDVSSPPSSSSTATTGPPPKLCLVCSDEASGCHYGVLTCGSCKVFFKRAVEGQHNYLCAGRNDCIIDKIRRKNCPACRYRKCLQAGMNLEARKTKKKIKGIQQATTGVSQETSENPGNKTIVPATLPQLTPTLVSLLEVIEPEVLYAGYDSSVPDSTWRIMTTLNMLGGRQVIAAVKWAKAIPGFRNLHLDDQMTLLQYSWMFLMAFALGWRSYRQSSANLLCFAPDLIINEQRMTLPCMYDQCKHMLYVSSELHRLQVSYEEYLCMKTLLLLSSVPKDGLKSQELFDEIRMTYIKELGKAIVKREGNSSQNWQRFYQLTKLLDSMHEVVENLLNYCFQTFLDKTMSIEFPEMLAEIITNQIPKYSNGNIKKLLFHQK
3',5'-cyclic-AMP phosphodiesterase 4B (Homo sapiens), sequence (Q07343 whole entry, looked up): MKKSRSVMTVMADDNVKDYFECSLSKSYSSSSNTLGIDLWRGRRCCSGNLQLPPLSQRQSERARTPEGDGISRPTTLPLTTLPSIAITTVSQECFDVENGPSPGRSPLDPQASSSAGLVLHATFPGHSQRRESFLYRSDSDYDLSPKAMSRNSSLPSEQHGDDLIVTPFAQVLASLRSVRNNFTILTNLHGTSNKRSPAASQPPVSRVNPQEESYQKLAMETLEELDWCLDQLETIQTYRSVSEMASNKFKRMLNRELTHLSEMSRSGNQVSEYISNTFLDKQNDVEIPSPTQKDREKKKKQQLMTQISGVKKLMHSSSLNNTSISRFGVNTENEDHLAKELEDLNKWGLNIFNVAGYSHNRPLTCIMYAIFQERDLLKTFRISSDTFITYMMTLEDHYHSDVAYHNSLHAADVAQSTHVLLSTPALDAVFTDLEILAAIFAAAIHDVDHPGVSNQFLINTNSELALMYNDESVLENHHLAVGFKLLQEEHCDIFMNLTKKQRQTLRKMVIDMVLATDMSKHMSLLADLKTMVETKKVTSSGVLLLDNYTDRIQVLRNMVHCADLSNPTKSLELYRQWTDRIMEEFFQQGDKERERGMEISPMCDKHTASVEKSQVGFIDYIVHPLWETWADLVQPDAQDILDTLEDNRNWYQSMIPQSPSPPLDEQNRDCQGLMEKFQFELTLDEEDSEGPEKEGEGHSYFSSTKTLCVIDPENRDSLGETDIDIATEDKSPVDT

Take `Cc1cccc(CNc2nc(-c3ccccc3CN(C)C)nc3ccccc23)c1`: the Potency was greater than 11.4 µM in test [1], 3.16 µM (active) in [3] and greater than 46 µM in test [6]. Besides, the activity change, negative = inhibition in test [2] is 20.6%; in [4], -22.2%. In test [5], the activity, negative = inhibition was -0.581%. Moreover, the Potency result in [7], in test [8] and in test [9] was “inactive” in each case. Further, the compound was classed as inactive in test [10] and in test [11].
For the compound `O=C(Nc1cccc(F)c1)N1CCCC2(CCN(C(=O)c3cnccn3)CC2)C1`, the Potency in [1] was greater than 11.4 µM; in test [6], greater than 46 µM. Further, the activity change, negative = inhibition in test [2] was -5.64%; in test [4], -3.4%. In addition, the Potency entry in [3], in [7] and in test [8] was “inactive” each time. For the same compound, in test [5], the activity, negative = inhibition was -5.83%. Moreover, the outcome in test [11] was inactive.
As for `COC(=O)N1CCC[C@@]2(CCN(c3ncccn3)C2)C1`, the Potency in [1] is greater than 11.4 µM; in test [6], greater than 46 µM. Also, the activity change, negative = inhibition in test [2] was 2.3%; in test [4] it was 11.8%. Moreover, the Potency entry in test [3], in [7] and in test [12] was “inactive” in each case. Moreover, the activity, negative = inhibition in test [5] was 8.51%. In addition, the activation in [13] is 23.3%. Also, in test [11], the result was inactive.
Consider `Cn1cccc1C(=O)N1CCC[C@@]2(CCN(Cc3nccs3)C2)C1`, for which the Potency in [1] is greater than 11.4 µM; in test [6] it was greater than 46 µM. In addition, the activity change, negative = inhibition is -4.63% in test [2] and 12.5% in test [4]. Besides, the Potency entry in [3], in test [7], in [12] and in [8] was “inactive” throughout. In test [5], the activity, negative = inhibition was 9.2%. Moreover, in [11], the result was inactive.
For the compound `COc1cccc(Cn2c(=O)c(-c3cccc(C#N)c3)nc3cnc(Nc4ccccc4)nc32)c1`, the Potency was greater than 11.4 µM in [1] and greater than 46 µM in [6]. Also, the activity change, negative = inhibition in test [2] is -3.95%; in [4] it was -12.1%. For the same compound, the Potency result in test [3], in [7], in test [12] and in test [8] was “inactive” throughout. Also, in [5], the activity, negative = inhibition was -14.2%. For the same compound, the outcome in test [11] was inactive.
In the case of `O=C(c1cnccn1)N1CCC[C@@]2(CCN(Cc3ccncc3)C2)C1`, the Potency in test [1] was greater than 11.4 µM; in test [3], 15.8 µM (active); in test [6] it was greater than 46 µM. The figures for the activity change, negative = inhibition in test [2] and in test [4] were -3.77% and 7.13%, respectively. The activity, negative = inhibition in test [5] is -5.95%. Also, the Potency result in test [7], in [12] and in test [8] was “inactive” throughout. Also, the outcome in test [11] was inactive.
As for `CS(=O)(=O)N1CCC[C@@]2(CCN(C(=O)Nc3cccc(C#N)c3)C2)C1`, the figures for the Potency in test [1] and in [6] were greater than 11.4 µM and greater than 46 µM, respectively. Further, the figures for the activity change, negative = inhibition in test [2] and in test [4] were -2.32% and 9.12%, respectively. Besides, the Potency result in [3], in test [7], in test [12] and in [8] was “inactive” each time. Further, in test [5], the activity, negative = inhibition is 1.86%. In addition, the result in [11] was inactive.
With `O=C(Nc1ccccc1)N1CCCC2(CCN(C(=O)c3cnccn3)CC2)C1`, the Potency is greater than 11.4 µM in test [1] and greater than 46 µM in test [6]. Besides, the activity change, negative = inhibition was 4.4% in test [2] and 15.7% in test [4]. The Potency entry in test [3], in [7], in test [12] and in [8] was “inactive” in each case. Moreover, in test [5], the activity, negative = inhibition was 2.67%. Also, the result in test [11] was inactive.
